Laboratory results taken from PubChem BioAssay (NCATS).
Inconclusive results are not listed. Activity calls are given as the source filed them. Calls come from the whole dose curve; as a rule, active = well fitted inhibition curve with a large enough effect; inconclusive = small, poorly fitted or top-dose-only effect; inactive = flat fitted curve, though single readings scatter.

What was measured:
Assay in all cases: Cytotoxic Profiling of Annotated Libraries Using Quantitative High-Throughput Screening (AID 1296008); note: nearly all actives have a fitted effect of over 60% in size
Details in all cases: Five cell lines viability, CellTiter-Glo ATP luminescence, 48-72 h; max response: active compounds read low
CRL-7250 = normal cell line; tested on: CRL-7250
How it was run: (§1)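 Cytotoxicity was measured as CellTiter-Glo ATP luminescence, read after 10 min at room temperature. Compound treatment of the cells lasted 48 or 72 hr at 37 degrees Celsius in a qHTS format.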

HEK293 = tested on: HEK293
How it was run: as §1

HaCat = tested on: HaCat
How it was run: as §1

KB-3-1 = tested on: KB-3-1
How it was run: as §1

NIH3T3 = tested on: NIH3T3
How it was run: as §1
% is set by controls: 0 for no effect and ±100 for the full control effect; potency is the fitted concentration of half-maximal effect.

COc1c2c(c(C)c3c1C(=O)OC3)O[C@@]1(C)CC(O)C(C(C)(C)O)[C@](C)(CCC(=O)O)[C@H]1C2 (stereo not given in full)
inactive: outcome (CRL-7250) | max response (HEK293) 4.24% | max response (HaCat) 2% | outcome (KB-3-1) | max response (NIH3T3) -2.21%

CC(C)=CC/C=C(\C)[C@H]1CC[C@]2(C)[C@@H]1[C@H](O)C[C@@H]1[C@@]3(C)CC[C@H](O)C(C)(C)[C@@H]3[C@@H](O[C@@H]3O[C@H](CO)[C@@H](O)[C@H](O)[C@H]3O)C[C@]12C
inactive: max response (CRL-7250) 2.02% | max response (HEK293) -11.4% | max response (HaCat) 4.08% | outcome (KB-3-1) | max response (NIH3T3) -21.6%

COc1cc2oc(-c3ccc(O)cc3O)cc2c(OC)c1CC=C(C)C
inactive: max response (CRL-7250) -1.99% | max response (HEK293) 3% | max response (HaCat) -6.75% | max response (KB-3-1) -1.08% | max response (NIH3T3) 2.22%

CC12CCC(OC3OC(CO)C(O)C(OC4OC(CO)C(O)C(O)C4O)C3O)CC1CCC1C2CCC2(C)/C(=C3/COC(=O)C3)CCC12O (stereo not given)
inactive: max response (CRL-7250) -8.75% | max response (HEK293) -1.14% | max response (HaCat) -0.083% | max response (KB-3-1) -0.791% | max response (NIH3T3) 4.18%

COc1c2c(c(C)c3c1C(=O)OC3)O[C@@]1(C)CCC3(C(C)(C)O)OC(=O)CC[C@]3(C)[C@H]1C2 (stereo not given in full)
inactive: max response (CRL-7250) -2.51% | max response (HEK293) -0.697% | max response (HaCat) -17.1% | outcome (KB-3-1) | max response (NIH3T3) -21.1%

O=C(O)Cc1ccc2oc(-c3ccc(NC(=O)/C=C/c4ccc(Br)cc4)c(F)c3)nc2c1
inactive: max response (CRL-7250) 4.13% | max response (HEK293) -7.74% | max response (HaCat) 2.81% | max response (KB-3-1) 0.378% | max response (NIH3T3) 1.97%

COc1ccc2cc(C(C)C(=O)Oc3ccc(C(N)=S)cc3)ccc2c1 (stereo not given)
inactive: outcome (CRL-7250) | max response (HEK293) -0.854% | max response (HaCat) 2.17% | max response (KB-3-1) 7.25% | max response (NIH3T3) 3.5%

CC(=O)CC1CCC(C(C)C(=O)OCC(O)CO)O1 (stereo not given)
inactive: max response (CRL-7250) 2.08% | max response (HEK293) -3.6% | max response (HaCat) -2.79% | outcome (KB-3-1) | max response (NIH3T3) -24.7%

CO[C@H]1O[C@@H]2O[C@]3(C)CC[C@H]4[C@H](C)CC[C@@H]([C@H]1C)[C@@]24OO3
inactive: max response (CRL-7250) -2.96% | max response (HaCat) -0.0315% | outcome (KB-3-1) | max response (NIH3T3) 4.96%
active: Potency (HEK293) 10.3 µM

CC(C)C1=CC2C(CC[C@]2(C)O)[C@](C)(O)CC1 (stereo not given in full)
inactive: max response (CRL-7250) -11.6% | max response (HEK293) -1.9% | max response (HaCat) 2.33% | outcome (KB-3-1) | max response (NIH3T3) 2.57%

Cc1nc(C)c(-c2ccc(C3CCC(CC(=O)O)CC3)cc2)nc1C(N)=O (stereo not given)
inactive: max response (CRL-7250) 0.3% | max response (HEK293) -0.422% | max response (HaCat) -2.77% | max response (KB-3-1) -11.8% | max response (NIH3T3) 2.81%

C=C(C(=O)O)C1CCC2(C)CCC(O)C(C)(O)C2C1 (stereo not given)
inactive: max response (CRL-7250) -18% | max response (HEK293) -0.305% | max response (HaCat) -8.51% | max response (KB-3-1) 1.37% | max response (NIH3T3) -18.2%

COC(=O)c1cc(OC)c(O[C@@H]2O[C@@H](C)[C@H](O)[C@@H](O)[C@H]2O)c(OC)c1
inactive: outcome (CRL-7250) | max response (HEK293) -6.73% | max response (HaCat) -17.1% | max response (KB-3-1) 4.85% | max response (NIH3T3) 2.7%

CC1(C)CC[C@]2(C(=O)O[C@@H]3O[C@H](CO[C@@H]4O[C@H](CO)[C@@H](O)[C@H](O)[C@H]4O[C@@H]4O[C@H](CO)[C@@H](O)[C@H](O)[C@H]4O)[C@@H](O)[C@H](O[C@@H]4O[C@H](CO)[C@@H](O)[C@H](O)[C@H]4O)[C@H]3O)CC[C@]3(C)C(=CCC4[C@@]5(C)CC[C@@H](O)[C@@](C)(C(=O)O[C@@H]6O[C@H](CO)[C@@H](O)[C@H](O)[C@H]6O)C5CC[C@]43C)[C@@H]2C1 (stereo not given in full)
inactive: outcome (CRL-7250) | max response (HEK293) -9.43% | max response (HaCat) -7.02% | outcome (KB-3-1) | max response (NIH3T3) 1.8%

C=C1[C@H](OC(C)=O)[C@H]2[C@@H](OC(C)=O)[C@](C)(OC(C)=O)C[C@]2(OC(C)=O)C(=O)[C@H](C)/C=C/C(C)(C)C(=O)[C@H](OC(=O)C(C)CC)[C@H]1OC(C)=O (stereo not given in full)
inactive: max response (CRL-7250) -1.41% | max response (HEK293) 1.43% | max response (HaCat) -2.99% | outcome (KB-3-1) | max response (NIH3T3) -13.5%

COc1ccc([C@@H]2OC[C@H]3[C@@H]2CO[C@@H]3c2ccc(OC3OC(CO)C(O)C(O)C3O)c(OC)c2)cc1OC (stereo not given in full)
inactive: max response (CRL-7250) -6.62% | max response (HEK293) -3.32% | max response (HaCat) -0.266% | max response (KB-3-1) 8.67% | max response (NIH3T3) -7.42%

CC[C@H](NC(=O)[C@H](CS(=O)(=O)CC1CC1)N[C@@H](c1ccc(F)cc1)C(F)(F)F)C(=O)C(=O)NC1CC1
inactive: max response (CRL-7250) 3.55% | max response (HEK293) -20.2% | max response (HaCat) -1.21% | max response (KB-3-1) 3.82% | max response (NIH3T3) -16%

C=C1C(=O)OC2CC3(C)C(CC12)C(C)=CC(O)C3OC(C)=O (stereo not given)
inactive: max response (CRL-7250) -3.42% | max response (HEK293) -3.84% | max response (HaCat) 3.89% | outcome (KB-3-1) | max response (NIH3T3) -1.8%

CC1=CC2C(CC1OC1OC(CO)C(O)C(O)C1O)C(C)CC(=O)C2C(C)C (stereo not given)
inactive: max response (CRL-7250) 0.564% | max response (HEK293) -0.187% | max response (HaCat) -4.3% | outcome (KB-3-1) | max response (NIH3T3) 1.5%

C[C@@H]1O[C@@H](O[C@H]2[C@H](O)[C@@H](O)[C@H](OC3CCC4(C)C5CCC(C)(C(CO)OC6OC(CO)C(O)C(O)C6O)CC5=CCC4C3(C)C)O[C@@H]2CO)[C@H](O)[C@H](O)[C@H]1O (stereo not given in full)
inactive: max response (CRL-7250) 2.65% | max response (HEK293) 4.31% | max response (HaCat) -0.0812% | max response (KB-3-1) 0.989% | max response (NIH3T3) 3.8%

C/C1=C\CC[C@]2(C)O[C@@H]2[C@H](O)[C@H](C(C)C)[C@H](OC(=O)/C=C/c2ccccc2)C1
inactive: max response (CRL-7250) -51% | max response (HEK293) -26.5% | max response (HaCat) -5.06% | max response (KB-3-1) -3.73% | max response (NIH3T3) 2.07%

C(#Cc1nc2ncccc2nc1OCCN1CCCC1)c1ccccc1
active: Potency (CRL-7250) 6.51 µM | Potency (HEK293) 1.84 µM | Potency (HaCat) 5800 nM | Potency (KB-3-1) 8.2 µM | Potency (NIH3T3) 5.17 µM

CC12CCC(=O)C=C1C(O)CC1C2C(O)CC2(C)C1CC[C@]2(O)C(=O)CO (stereo not given in full)
inactive: outcome (CRL-7250) | max response (HEK293) -5.89% | max response (HaCat) 0.87% | outcome (KB-3-1) | max response (NIH3T3) 0.282%

CC(C)(C)CCN1C[C@@H]2C(CNC(=O)c3cc(Cl)cc(Cl)c3)[C@@H]2C1 (stereo not given in full)
inactive: max response (CRL-7250) -6.01% | max response (HEK293) -15.4% | max response (HaCat) -17.8% | max response (KB-3-1) -5.02% | max response (NIH3T3) -2.97%

COc1ccc(-c2ccc(-c3cn(C(=O)N4CCCCC4c4ccccc4)nn3)cc2)cc1 (stereo not given)
inactive: outcome (CRL-7250) | max response (HEK293) 1.03% | max response (HaCat) -8.43% | max response (KB-3-1) -8.19% | max response (NIH3T3) 1.57%

COc1cc2c(cc1O)CC[C@H]1[C@@H]2CC[C@]2(C)[C@H](O)CC[C@@H]12
active: Potency (CRL-7250) 14.6 µM | Potency (HEK293) 1.03 µM | Potency (HaCat) 580 nM | Potency (KB-3-1) 1.64 µM | Potency (NIH3T3) 0.82 µM

CCOc1cc2ncc(C#N)c(Nc3ccc(F)c(Cl)c3)c2cc1NC(=O)/C=C/CN(C)C
active: Potency (CRL-7250) 0.651 µM | Potency (HEK293) 1.64 µM | Potency (HaCat) 25.9 nM | Potency (KB-3-1) 5.8 µM | Potency (NIH3T3) 3.66 µM

COc1cccc(Nc2ncnn3ccc(CN4CC[C@@H](N)[C@H](O)C4)c23)c1
active: Potency (CRL-7250) 8.2 µM | Potency (HEK293) 13 µM | Potency (HaCat) 5.8 nM | Potency (NIH3T3) 0.517 µM
inactive: max response (KB-3-1) -14.7%

COC(=O)C1=COC(O[C@@H]2O[C@H](CO)[C@@H](O)[C@H](O)[C@H]2O)[C@H]2[C@@H]1[C@H](OC(=O)CCc1ccc(O)cc1)C[C@]2(C)O (stereo not given in full)
inactive: outcome (CRL-7250) | max response (HEK293) 0.992% | max response (HaCat) -1.18% | max response (KB-3-1) -2.46% | max response (NIH3T3) 2.76%

CC(C)CNCc1ccc(-c2ccccc2S(=O)(=O)N2CCCC2)cc1
inactive: max response (CRL-7250) 1.47% | max response (HEK293) -19.2% | max response (HaCat) -12.3% | max response (KB-3-1) -1.28% | max response (NIH3T3) -1.63%

CC1OC(OC2C(O)C(OC3CCC4(C)C(CCC5(C)C4CC=C4C6CC(C)(COC7OC(CO)C(O)C(O)C7O)CC(O)C6(C)CCC45C)C3(C)C)OC(C(=O)O)C2O)C(O)C(O)C1OC1OCC(O)C(O)C1O (stereo not given)
inactive: max response (CRL-7250) 3.82% | max response (HEK293) -5.93% | max response (HaCat) -5.35% | outcome (KB-3-1) | max response (NIH3T3) -0.449%

CC(C)(C)c1ccc(S(=O)(=O)Nc2ccc(Cl)cc2C(=O)c2cc[n+]([O-])cc2)cc1
inactive: max response (CRL-7250) -19.6% | max response (HEK293) -2.23% | max response (HaCat) -10.2% | outcome (KB-3-1) | max response (NIH3T3) -1.11%

CC(C)S(=O)(=O)NC[C@H](C)c1ccc(NC(=O)c2cc(F)cc(F)c2)cc1
inactive: outcome (CRL-7250) | max response (HEK293) -6.11% | max response (HaCat) -5.79% | max response (KB-3-1) 3.14% | max response (NIH3T3) 3.47%

COc1cccc2cc3c(c(O[C@@H]4O[C@H](CO[C@@H]5O[C@H](CO)[C@@H](O)[C@H](O)[C@H]5O)[C@@H](O)[C@H](O)[C@H]4O)c12)C(C)OC3=O (stereo not given in full)
inactive: max response (CRL-7250) -0.694% | max response (HEK293) 2.15% | max response (HaCat) -3.49% | max response (KB-3-1) 9.17% | max response (NIH3T3) 0.0764%

C=C(C(=O)O)C1CC2=C(C)CCCC2(C)C[C@@H]1O (stereo not given in full)
inactive: outcome (CRL-7250) | max response (HEK293) -3% | max response (HaCat) 0.301% | outcome (KB-3-1) | max response (NIH3T3) 4.2%

CC(C)c1cc2c(c(O)c1O)[C@@]13CCCC(C)(C)[C@@H]1[C@H](OC3=O)C2=O
inactive: max response (CRL-7250) 0.881% | max response (HEK293) -6.57% | max response (HaCat) -2.13% | max response (KB-3-1) -17.1% | max response (NIH3T3) 3.28%

Cc1nc2sc(C(=O)NCc3ccncc3)c(N)c2c(C)c1Cl
inactive: max response (CRL-7250) 0.486% | max response (HEK293) -2.15% | max response (HaCat) 0.272% | max response (KB-3-1) -3.45% | max response (NIH3T3) -29.7%
